# PubChem BioAssay
# Where “and” joins values, the source holds several entries; their conditions need not be identical. Equal values may be shown once. Unmarked numbers belong to inactive results. Calls of active or inactive are those of the source.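 The calls were made as follows: active = thallium flux through the channel raised or lowered by more than 3 SD from vehicle-only wells, actives on both sides; inactive = the rest.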
# What was measured:
# Assay in all cases: BK channel mutant inhibitors and activators – cell-based, U2OS BacMam, thallium flux, beta subunits, selectivity assay, profiling panel (AID 1259406);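 also: initial slope of Thallos dye fluorescence rise after thallium is added; log ratio against the mean of 0.3% DMSO vehicle wells on the same plate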
# F380Y/beta2Delta = conditions: U2OS BacMam BK variants, at 30 µM
# F380Y/beta4 = conditions: U2OS BacMam BK variants, at 30 µM
# [1] = biological target: Calcium-activated potassium channel subunit alpha-1 (Homo sapiens) + Leucine-rich repeat-containing protein 26 (Homo sapiens) (UniProt Q12791+Q2I0M4); conditions: U2OS BacMam BK variants, F380Y/Slo1WT/gamma1, at 30 µM
# R275C = conditions: U2OS BacMam BK variants, at 30 µM
# R275C/beta1 = conditions: U2OS BacMam BK variants, at 30 µM
# R275C/beta2Delta = conditions: U2OS BacMam BK variants, at 30 µM
# R275C/beta4 = conditions: U2OS BacMam BK variants, at 30 µM
# R275C/Slo1WT/beta2 = conditions: U2OS BacMam BK variants, at 30 µM
# Chain of Calcium-activated potassium channel subunit alpha-1 (Homo sapiens) + Leucine-rich repeat-containing protein 26 (Homo sapiens) (Q2I0M4 whole entry, looked up, one chain of several): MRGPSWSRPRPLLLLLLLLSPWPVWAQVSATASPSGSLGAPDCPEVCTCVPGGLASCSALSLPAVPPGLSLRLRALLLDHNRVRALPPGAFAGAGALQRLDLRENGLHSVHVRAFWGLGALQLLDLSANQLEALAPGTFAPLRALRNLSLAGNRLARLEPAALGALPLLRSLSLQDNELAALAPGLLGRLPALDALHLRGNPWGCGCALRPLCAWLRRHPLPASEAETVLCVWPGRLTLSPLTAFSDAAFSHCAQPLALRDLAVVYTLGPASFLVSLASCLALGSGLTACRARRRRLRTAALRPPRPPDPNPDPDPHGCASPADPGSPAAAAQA
SMILES,log fold change Tl+ flux (F380Y/beta2Delta),log fold change Tl+ flux (F380Y/beta4),log fold change Tl+ flux [1],log fold change Tl+ flux (R275C),log fold change Tl+ flux (R275C/beta1),log fold change Tl+ flux (R275C/beta2Delta),log fold change Tl+ flux (R275C/beta4),log fold change Tl+ flux (R275C/Slo1WT/beta2)
O=c1[nH]cnc2c1ncn2[C@H]1CC[C@@H](CO)O1,0.0117,-0.00261,0.0216,-0.0353,-0.00622,-0.00829,0.000837,0.00413
CCOC(=O)[C@H](CCc1ccccc1)N[C@@H](C)C(=O)N1[C@H](C(=O)O)C[C@@H]2CCC[C@@H]21,0.0153 and 0.0206,0.00789 and 0.00803,-0.0126 and 0.00594,0.0107 and 0.01,-0.0118 and -0.0507,-0.0152 and 0.00655,0.00822 and 0.0154,-0.0515 and 0.000239
CN(CCCN1c2ccccc2CCc2ccccc21)CC(=O)c1ccc(Cl)cc1,-0.0465,0.0103,0.00396,-0.00393,0.055,0.0142,0.0763,-0.0536
Cn1c(NCCN(CCO)CCCc2ccc([N+](=O)[O-])cc2)cc(=O)n(C)c1=O,-0.007,-0.0379,0.0127,-0.128 (active),-0.0368,0.012,-0.00107,0.0338
COC(=O)C1=C(C)NC(C)=C(C(=O)O[C@@H]2CCCN(Cc3ccccc3)C2)[C@@H]1c1cccc([N+](=O)[O-])c1,-0.042,-0.0532,-0.0108,-0.0526,0.192 (active),0.191 (active),-0.0168,-0.0109
C[C@]12C[C@H](O)[C@H]3[C@@H](CCC4=CC(=O)CC[C@@]43C)[C@@H]1CC[C@@H]2C(=O)CO,-0.00742,0.0166,0.0373,-0.04,0.00127,0.0285,0.0631,0.00421
CN(C)CC[C@@H](c1ccc(Br)cc1)c1ccccn1,-0.012,0.0692,0.0361,-0.0783,0.0411,0.0403,0.00601,0.00129
CN1CCN(c2c(F)cc3c(=O)c(C(=O)O)cn4c3c2SCC4)CC1,0.0235,-0.00383,0.0303,-0.068,0.019,0.0239,0.00729,-0.0231
COc1ccc(C(=O)NCc2ccc(OCCN(C)C)cc2)cc1OC,-0.0465,-0.0244,-0.0979 (active),-0.0872,-0.00904,-0.0505,0.0059,0.00939
Cc1cccc(C)c1NC(=O)C(C)N (stereo not given),0.0308,0.00908,-0.00222,0.0212,-0.0204,-0.0462,-0.0241,0.0922 (active)
CCN1CCC[C@H]1CNC(=O)c1cc(S(N)(=O)=O)ccc1OC,-0.0214,-0.00754,0.0207,-0.000435,-0.0215,-0.02,0.0473,-0.0273
CC1(C)O[C@@H]2C[C@H]3[C@@H]4C[C@H](F)C5=CC(=O)C=C[C@]5(C)[C@@]4(F)[C@@H](O)C[C@]3(C)[C@]2(C(=O)CO)O1,0.13 (active),0.186 (active),0.0484,0.0785,0.14 (active),0.157 (active),0.0574,0.0265
C[C@@H]1C[C@H]2[C@@H]3C[C@H](F)C4=CC(=O)C(Cl)=C[C@]4(C)[C@@]3(F)[C@@H](O)C[C@]2(C)[C@@]1(O)C(=O)CO,-0.0145,0.131 (active),0.0637,0.0158,0.354 (active),0.0934,0.148 (active),0.0468
COc1cc(C)c(Cc2cnc(N)nc2N)cc1OC,0.0137,0.0281,0.0784,-0.0521,0.0546,0.0143,0.00157,0.0258
NS(=O)(=O)c1cc(C(=O)O)c(NCc2ccco2)cc1Cl,-0.0211,0.0269,-0.028,-0.0468,-0.0154,-0.0184,0.000317,0.0743
